Laboratory results as given in the supplement of paper PMC9262897, “Low-cost anti-mycobacterial drug discovery using engineered E. coli” (Nature Communications, 2022).
Counter-ions that a name gives are not always drawn. ± gives the standard deviation of the averaged measurements.

Experiments:
Test in all cases: growth (OD600 after 10 h); higher = more growth (less inhibition)
[1] = system: E. coli TESEC Alr+ wild-type control; conditions: compound 0.1 mM; raw OD600 reference: median of DMSO wells 0.241, cell-free background 0.041
Experimental: (§1)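 TESEC Mtb Alr E. coli, or the Alr+ wild-type control, in 384-well plates with Prestwick library compounds at 0.1 mM and 1% DMSO, across arabinose induction levels of 1E3 to 1E7 nM. Growth is read as OD600 after 10 h at 37 °C in triplicate biological replicates.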

E. coli TESEC Mtb Alr [2] = conditions: compound 0.1 mM
Experimental: as §1

E. coli TESEC Mtb Asd = conditions: compound 0.1 mM
Experimental: (§2)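 TESEC E. coli strains in which the native enzyme is deleted and replaced by arabinose-inducible Mtb Asd, DapB, CysH or TrpD, each grown in its selective medium. Strains were screened against the Prestwick library at 0.1 mM and 1% DMSO in 384-well format at low and high arabinose induction. Growth is read as OD600 after 10 h in triplicate.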

E. coli TESEC Mtb DapB = conditions: compound 0.1 mM
Experimental: as §2

[3] = system: E. coli TESEC Alr+ wild-type control; conditions: compound 0.1 mM; raw OD600 reference: median of DMSO wells 0.49, cell-free background 0.052
Experimental: (§3)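 TESEC Mtb Alr E. coli (ΔaraC ΔtolC ΔentC Δalr ΔdadX, arabinose-inducible Mtb Alr) or the Alr+ wild-type control strain, grown in defined M9-fructose medium without D-alanine in 96-well plates with Prestwick library compounds at 0.1 mM and 1% DMSO. Low Alr induction is 0.1 µM arabinose and high induction is 10 mM arabinose.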

E. coli TESEC Mtb Alr [4] = conditions: compound 0.1 mM; remark: listed apart in the source
Experimental: as §3

[5] = arabinose 1000 nM, raw OD600 reference: median of DMSO wells 0.294, cell-free background 0.041
[6] = arabinose 10000 nM, raw OD600 reference: median of DMSO wells 0.264, cell-free background 0.041
[7] = arabinose 100000 nM, raw OD600 reference: median of DMSO wells 0.201, cell-free background 0.041
[8] = arabinose 1000000 nM, raw OD600 reference: median of DMSO wells 0.193, cell-free background 0.041
[9] = arabinose 10000000 nM, raw OD600 reference: median of DMSO wells 0.146, cell-free background 0.041
[10] = arabinose induction (level): High, raw OD600 reference: median of DMSO wells 0.331, cell-free background 0.041
[11] = arabinose induction (level): Low, raw OD600 reference: median of DMSO wells 0.417, cell-free background 0.041
[12] = arabinose induction (level): High, raw OD600 reference: median of DMSO wells […], cell-free background 0.041
[13] = arabinose induction (level): Low, raw OD600 reference: median of DMSO wells 0.227, cell-free background 0.041
[14] = arabinose 100 nM, raw OD600 reference: median of DMSO wells 0.413, cell-free background 0.052
[15] = arabinose 10000000 nM, raw OD600 reference: median of DMSO wells […], cell-free background 0.052

SMILES | growth [1] | growth (E. coli TESEC Mtb Alr [2]; [5]) | growth (E. coli TESEC Mtb Alr [2]; [6]) | growth (E. coli TESEC Mtb Alr [2]; [7]) | growth (E. coli TESEC Mtb Alr [2]; [8]) | growth (E. coli TESEC Mtb Alr [2]; [9]) | growth (E. coli TESEC Mtb Asd; [10]) | growth (E. coli TESEC Mtb Asd; [11]) | growth (E. coli TESEC Mtb DapB; [12]) | growth (E. coli TESEC Mtb DapB; [13]) | growth [3] | growth (E. coli TESEC Mtb Alr [4]; [14]) | growth (E. coli TESEC Mtb Alr [4]; [15])
Cn1c(=O)c2c(ncn2CCO)n(C)c1=O [Etofylline] | 0.254 ± 0.003 | 0.283 ± 0.0029 | 0.276 ± 0.016 | 0.228 ± 0.011 | 0.195 ± 0.0066 | 0.145 ± 0.0023 | 0.396 ± 0.053 | 0.425 ± 0.033 | 0.192 ± 0.0028 | 0.264 ± 0.098 | 0.509 ± 0.055 | 0.414 ± 0.0083 | 0.349 ± 0.0046
CC(C)(C)NCC(O)COc1cccc2c1CCC(=O)N2 (stereo unspecified) [Carteolol hydrochloride] | 0.236 ± 0.0081 | 0.285 ± 0.02 | 0.2521 ± 0.002 | 0.197 ± 0.043 | 0.181 ± 0.0071 | 0.143 ± 0.0038 | 0.222 ± 0.024 | 0.349 ± 0.1 | 0.187 ± 0.0085 | 0.217 ± 0.022 | 0.649 ± 0.043 | 0.405 ± 0.009 | 0.334 ± 0.0046
CSc1ccc2c(c1)C(N1CCN(C)CC1)Cc1ccccc1S2 (stereo unspecified) [Methiothepin maleate] | 0.0405 ± 0.00044 | 0.0412 ± 0.0021 | 0.0394 ± 0.00042 | 0.04073 ± 0.00025 | 0.03917 ± 5.8e-05 | 0.0411 ± 0.0013 | 0.0562 ± 0.0036 | 0.0503 ± 0.0057 | 0.0514 ± 0.00083 | 0.0485 ± 0.00094 | 0.04833 ± 0.00021 | 0.293 ± 0.21 | 0.0516 ± 0.00053
CCC1(c2ccccc2)C(=O)NCNC1=O [Primidone] | 0.243 ± 0.011 | 0.296 ± 0.0094 | 0.255 ± 0.0076 | 0.201 ± 0.012 | 0.18 ± 0.0097 | 0.144 ± 0.0039 | 0.448 ± 0.024 | 0.463 ± 0.043 | 0.208 ± 0.014 | 0.249 ± 0.013 | 0.567 ± 0.028 | 0.408 ± 0.015 | 0.333 ± 0.0042
COc1cc(OC)c(C(=O)CCCN2CCCC2)c(OC)c1 [Buflomedil hydrochloride] | 0.238 ± 0.0082 | 0.296 ± 0.0094 | 0.269 ± 0.0091 | 0.201 ± 0.04 | 0.189 ± 0.0075 | 0.146 ± 0.0076 | 0.274 ± 0.033 | 0.335 ± 0.064 | 0.166 ± 0.041 | 0.188 ± 0.01 | 0.642 ± 0.053 | 0.407 ± 0.0067 | 0.345 ± 0.0037
CC1(C)O[C@@H]2C[C@H]3[C@@H]4CCC5=CC(=O)C=C[C@]5(C)[C@H]4[C@@H](O)C[C@]3(C)[C@]2(C(=O)CO)O1 [Desonide] | 0.185 ± 0.0048 | 0.252 ± 0.0091 | 0.254 ± 0.011 | 0.172 ± 0.014 | 0.15 ± 0.005 | 0.144 ± 0.0029 | 0.208 ± 0.0068 | 0.378 ± 0.065 | 0.181 ± 0.005 | 0.248 ± 0.034 | 0.496 ± 0.062 | 0.414 ± 0.011 | 0.302 ± 0.019
CCN(CC)CCOc1ccc(C(=C(Cl)c2ccccc2)c2ccccc2)cc1 [Clomiphene citrate (Z,E)] | 0.0417 ± 0.00081 | 0.04167 ± 0.00032 | 0.04553 ± 0.00029 | 0.0433 ± 0.0019 | 0.0493 ± 0.00052 | 0.0428 ± 0.00085 | 0.0496 ± 0.0019 | 0.0482 ± 0.00099 | 0.04853 ± 0.00015 | 0.0475 ± 0.00049 | 0.0537 ± 0.00085 | 0.0696 ± 0.034 | 0.0856 ± 0.015
OC[C@H]1O[C@@H](Oc2ccc(O)cc2)[C@H](O)[C@@H](O)[C@@H]1O [Arbutin] | 0.245 ± 0.012 | 0.325 ± 0.02 | 0.272 ± 0.011 | 0.193 ± 0.021 | 0.191 ± 0.0053 | 0.144 ± 0.0033 | 0.21 ± 0.011 | 0.362 ± 0.092 | 0.209 ± 0.003 | 0.246 ± 0.051 | 0.499 ± 0.077 | 0.403 ± 0.017 | 0.317 ± 0.013
COc1cc2ncnc(Nc3ccc(F)c(Cl)c3)c2cc1OCCCN1CCOCC1 [Gefitinib] | 0.206 ± 0.013 | 0.294 ± 0.019 | 0.24 ± 0.0039 | 0.198 ± 0.017 | 0.161 ± 0.0089 | 0.162 ± 0.0061 | 0.261 ± 0.026 | 0.454 ± 0.038 | 0.207 ± 0.012 | 0.246 ± 0.0095 | 0.496 ± 0.03 | 0.284 ± 0.2 | 0.0533 ± 0.0025
CC/C(=C(\c1ccccc1)c1ccc(OCCN(C)C)cc1)c1ccccc1 [Tamoxifen citrate] | 0.0423 ± 0.0005 | 0.0419 ± 0.002 | 0.048 ± 0.0005 | 0.0466 ± 0.0016 | 0.0485 ± 0.0015 | 0.0425 ± 0.00078 | 0.0517 ± 0.002 | 0.0526 ± 0.002 | 0.04873 ± 0.00038 | 0.0937 ± 0.078 | 0.0552 ± 0.015 | 0.0503 ± 0.00091 | 0.0549 ± 0.0014
O=C(c1ccccc1)c1ccc2n1CCC2C(=O)O (stereo unspecified) [Ketorolac tromethamine] | 0.222 ± 0.0085 | 0.262 ± 0.015 | 0.253 ± 0.013 | 0.181 ± 0.01 | 0.195 ± 0.0049 | 0.137 ± 0.0035 | 0.381 ± 0.035 | 0.331 ± 0.036 | 0.194 ± 0.02 | 0.216 ± 0.049 | 0.531 ± 0.076 | 0.384 ± 0.016 | 0.326 ± 0.0097
COc1ccccc1OCC(O)CN1CCN(CC(=O)Nc2c(C)cccc2C)CC1 (stereo unspecified) [Ranolazine] | 0.207 ± 0.0059 | 0.309 ± 0.036 | 0.285 ± 0.0092 | 0.155 ± 0.012 | 0.178 ± 0.0088 | 0.135 ± 0.0073 | 0.171 ± 0.014 | 0.342 ± 0.085 | 0.174 ± 0.023 | 0.226 ± 0.021 | 0.471 ± 0.068 | 0.4233 ± 0.0032 | 0.301 ± 0.014
CC(=O)[C@H]1CC[C@H]2[C@@H]3C=CC4=CC(=O)CC[C@@]4(C)[C@@H]3CC[C@]12C [Dydrogesterone] | 0.103 ± 0.005 | 0.154 ± 0.041 | 0.207 ± 0.0034 | 0.085 ± 0.0042 | 0.0856 ± 0.0016 | 0.0751 ± 0.0014 | 0.225 ± 0.038 | 0.402 ± 0.068 | 0.176 ± 0.0054 | 0.189 ± 0.0083 | 0.318 ± 0.0089 | 0.371 ± 0.021 | 0.101 ± 0.022
Cn1c(NCCN(CCO)CCCc2ccc([N+](=O)[O-])cc2)cc(=O)n(C)c1=O [Nifekalant] | 0.241 ± 0.011 | 0.301 ± 0.0034 | 0.248 ± 0.003 | 0.168 ± 0.0095 | 0.144 ± 0.0052 | 0.145 ± 0.002 | 0.179 ± 0.017 | 0.428 ± 0.057 | 0.2 ± 0.033 | 0.258 ± 0.013 | 0.534 ± 0.067 | 0.4 ± 0.015 | 0.298 ± 0.02
CCn1cc(C(=O)O)c(=O)c2ccc(C)nc21 [Nalidixic acid sodium salt] | 0.04987 ± 0.00029 | 0.0467 ± 0.0009 | 0.0394 ± 0.00056 | 0.0502 ± 0.0012 | 0.0413 ± 0.0013 | 0.05153 ± 0.00015 | 0.09847 ± 0.00049 | 0.0829 ± 0.0083 | 0.0992 ± 0.0072 | 0.0689 ± 0.0001 | 0.0678 ± 0.0015 | 0.0753 ± 0.014 | 0.0595 ± 0.0029
CNC(C)CCC=C(C)C (stereo unspecified) [Isometheptene mucate] | 0.259 ± 0.012 | 0.314 ± 0.0099 | 0.266 ± 0.011 | 0.21 ± 0.025 | 0.177 ± 0.0051 | 0.1478 ± 0.0012 | 0.228 ± 0.035 | 0.397 ± 0.096 | 0.22 ± 0.0027 | 0.246 ± 0.018 | 0.51 ± 0.055 | 0.405 ± 0.017 | 0.314 ± 0.02
OCCOCCN1CCN(C(c2ccccc2)c2ccc(Cl)cc2)CC1 (stereo unspecified) [Hydroxyzine dihydrochloride] | 0.142 ± 0.0048 | 0.202 ± 0.0073 | 0.243 ± 0.004 | 0.171 ± 0.0032 | 0.11 ± 0.0035 | 0.1214 ± 0.0011 | 0.164 ± 0.0026 | 0.27 ± 0.013 | 0.182 ± 0.011 | 0.239 ± 0.048 | 0.45 ± 0.02 | 0.421 ± 0.009 | 0.219 ± 0.011
